# Laboratory results taken from ChEMBL document CHEMBL3988442, “University of Dundee, Small-Polar-MMV Screening Library” (2021).
# Hit rate of the full screen: of about 48,000 compounds, about 13,000 (27%) showed an effect of 50% or more. The list shows a part of the results.
# Tested on: Wolbachia pipientis
# Assay: Anti-Wolbachia Cell-Based Screen
# Type: functional
# Design: scale not given: in the data most compounds retested in dose-response had high values
# Conditions: 5 µM
row,Compound,Percent Effect
1,CCNC(=O)N1CCC(NC(=O)NCCCc2cccc(F)c2)C1 (configuration not stated),-2.549%
2,CC(C)N(C)[C@@H]1CCN(Cc2ccco2)[C@H]1Cc1ccccc1,2.864%
3,CN(Cc1c(Cl)ccc2cccnc12)CC(C)(CO)CO,4.13%
4,COC(=O)CSCc1noc(-c2ccc(Cl)cc2)n1,23.78%
5,Cc1csc(CNC(=O)Nc2cc(C(F)(F)F)c[nH]c2=O)n1,-4.751%
6,CN1C(=O)CC(C(=O)O)C12CCN(Cc1ccc(F)c(Cl)c1)CC2 (configuration not stated),19.25%
7,CCN1CCCC1CNCc1cc2cc(OC)c(OC)cc2[nH]c1=O (configuration not stated),127.9%
8,O=C(c1cccc(F)c1)N1CCCN(Cc2cscn2)CC1,112.5%
9,N#Cc1ccnc(NCc2cc3n(n2)CCCN(C(=O)C2CCC2)C3)c1,115.4%
10,Cn1ccnc1CNC[C@H]1Cn2cc(-c3ccccc3)nc2CO1,-17.11%
11,COCc1cnc2n1CCN(Cc1cccnc1)C2C.O=C(O)C(F)(F)F.O=C(O)C(F)(F)F (configuration not stated),-12.59%
12,Cn1cc(-c2nc(CN3CCn4c(nnc4C4CC4)C3)cs2)cn1,-10.47%
13,CC(Cn1cncn1)NCc1nncn1C1CCCCC1 (configuration not stated),-14%
14,O=C(O)CCc1cc2n(n1)CCN(Cc1ccc3[nH]ccc3c1)C2,-14.18%
15,Cc1nonc1CC(=O)N1C[C@@H]2CC[C@H](C1)N(Cc1ccccc1)C2=O,-22.99%
16,CN(C)C(=O)N1CCCC(C(=O)N(C)Cc2cnc(N)nc2)C1 (configuration not stated),11.15%
17,O=C(c1cnns1)N1CCN(Cc2ccc(F)cc2Cl)CC1,11.32%
18,O=C(O)C(c1ccc2c(c1)OCCO2)N1CCC(N2CCOCC2)CC1 (configuration not stated),10.3%
19,O=C(O)C1(Cc2cccc(-c3ccc(F)c(F)c3)c2)CCOCC1,-9.122%
20,CN1C2(CCN(Cc3ccc(F)cc3)C2)c2ccccc2S1(=O)=O (configuration not stated),8.528%
21,COCCCN1CC2(CCCCN2C(=O)C2CCCCC2)CC1=O (configuration not stated),-3.805%
22,CC(C)CN1CCS(=O)(=O)[C@@H]2CCN(S(=O)(=O)C3CC3)CC[C@@H]21.O=C(O)C(F)(F)F,4.008%
23,O=C(NC[C@H]1OC[C@@H](NC(=O)c2ccccc2)[C@@H]1O)c1ccncc1,-2.654%
24,N#Cc1ccc(OC2CCN(C(=O)c3ccccc3Cl)CC2)nc1,-3.988%
25,CC(C)=CCN1C[C@@H](C(=O)O)C[C@H](C(=O)Nc2ccc(C)nc2)C1,93.94%

row,Compound,Percent Effect
1,CCc1nccn1CCC(=O)N1CC[C@@H](c2ccc(F)cc2)[C@H](O)C1,-13.2%
2,COc1cccc(SCC(=O)N2CCCC(N3CCCC3=O)C2)c1 (configuration not stated),3.036%
3,CCCN(CC1CC1)C(=O)Nc1ccc(N2CCSCC2)cc1C,-17.78%
4,N[C@@H]1CC[C@H](C(=O)NCc2ccc3nonc3c2)C1,-14.66%
5,CC(C)N1CC(C(=O)N2CCN(CCn3cccc3)CC2)CC1=O (configuration not stated),11.86%
6,Cc1cc(C)n(CC2CCCN2CCCS(N)(=O)=O)n1 (configuration not stated),-6.761%
7,CN(C)c1nc(N)nc(CN2CCCC(c3ccccc3)CC2)n1 (configuration not stated),-22.19%
8,COc1ccc(CCC(C)Nc2cccc(SC)c2)cc1 (configuration not stated),100.8%
9,CCC1=N[C@@]2(CC[C@@H]3CN(CC4CC4)C[C@@H]32)C(=O)N1,9.591%
10,COc1cccc2ccc(CN3CCN(c4ncccc4C)CC3)nc12,2.179%
11,COc1ccc(-n2ccc(C(=O)N3CCN(C)CC3C)n2)cc1 (configuration not stated),-4.695%
12,Cc1cc(CNC(=O)N2CCN(Cc3ccccc3)C[C@H]2C)on1,-6.347%
13,CC(C)(C)c1cc(C[C@H]2CNCC[C@H]2CC(=O)NCc2cccs2)no1,1.711%
14,Cc1ccc(C#N)c(N2CCC(c3nccn3CCN(C)C)CC2)n1,-3.51%
15,COC[C@@H]1CCC[C@]12CN(S(=O)(=O)c1cn(C)cn1)CCO2,112.9%
16,Cc1cccc(N2CCC(N3CCC4(CCCNC4=O)C3)CC2)c1C (configuration not stated),11.3%
17,CN(CCNC(=O)c1scnc1Cl)c1ccccc1,-4.925%
18,Cl.Cn1cnc2c(-c3ccccc3)nc(C3CCNCC3)cc21,-35.46%
19,CCCN1CCCC2(CCN(C(=O)CCCn3cncn3)C2)C1=O (configuration not stated),-10.51%
20,CS(=O)(=O)NC1CCCN(C(=O)NCc2cccc(F)c2)C1 (configuration not stated),119.2%
21,N#Cc1cccnc1N1CCCC(CO)(Cc2ccccc2F)C1 (configuration not stated),12.54%
22,CC[C@H]1CN(C(=O)c2cccnc2)CC[C@H]1CC(=O)NCCOC,-6.846%
23,CN1CCC(CNC(=O)c2ccc(O)nc2)c2ccccc21 (configuration not stated),-12.01%
24,CN(C)C(=O)N1CC(C(=O)NCC2CC2)C2(CCOCC2)C1 (configuration not stated),105.7%
25,COc1ccccc1N1CC(NC(=O)c2cc(C(C)C)nn2C)CC1=O (configuration not stated),186.5%

row,Compound,Percent Effect
1,CC(C)c1noc(CN2CCN(C(=O)c3ccncc3F)CC2)n1,113.2%
2,CCN(CC(=O)NC(C)C)S(=O)(=O)N1CCCCC1C (configuration not stated),-3.982%
3,CC(=O)NC1CCCN(C(=O)CNc2cc(Cl)cc(Cl)c2)C1 (configuration not stated),-7.422%
4,Cc1ccc2c(c1)CN(C(=O)c1cccs1)C(CN(C)C)CO2 (configuration not stated),64.15%
5,CC[C@H]1COCCN1C(=O)c1cnc(N2CCN(C)CC2)nc1C,-29.22%
6,CO[C@H]1CCN(c2ccc(C)nn2)[C@H]1Cc1cnn(C)c1,-0.6949%
7,Cc1cncc(CN2CC[C@@](O)(CNC(=O)c3c[nH]cn3)[C@H](O)C2)c1,108.4%
8,CSCCCNC(=O)Nc1cccc(-c2nccn2C)c1,3.955%
9,O=C(CC1CC1)N[C@@H]1CN(Cc2ccoc2)C[C@@H]2CCCO[C@@H]21,-6.81%
10,O=C(CCSc1ccccc1)NCC1CCN(Cc2ccsc2)CC1,78.72%
11,CC(=O)N1CCCN(C2CCCCc3ccccc32)CC1 (configuration not stated),16.59%
12,CN1CCC(O)(CNCc2ccc(F)c(C(F)(F)F)c2)CC1,-14.25%
13,O=C(C1CCOC1)N1C[C@@H]2CCN(C(=O)c3cscn3)[C@@H]2C1 (some centres not stated),85.3%
14,COc1ccc2c(c1)C(=O)N(C)C1(CCN(CC=C(C)C)CC1)N2,-3.399%
15,CCC(CC)c1nnc(NC(=O)NC(C)Cn2cccn2)s1 (configuration not stated),102.8%
16,COc1ccc(NC(=O)N2CCC3(CC2)NC(=O)CC3C(=O)O)cc1Cl (configuration not stated),-5.291%
17,CC(=O)N1CCC2(CC1)C(=O)N(c1ccc(C)nc1)CCN2CC(C)C,-6.199%
18,CN(Cc1cccc2cnccc12)C(=O)CCc1n[nH]c2c1CCCC2,113.4%
19,COc1cccc(CC(=O)N2Cc3nccn3CC(CN(C)C)C2)c1 (configuration not stated),80.89%
20,Cc1ccc(C(=O)N2CCC3(CCN(c4ccsc4)C3=O)C2)cn1.O=C(O)C(F)(F)F (configuration not stated),44.84%
21,COCCNC(=O)c1cc(C)nc(C2CCN(C)CC2)n1,102.6%
22,COc1ccc2c(c1)CCCN(CC(=O)NCC1CCCO1)C2 (configuration not stated),92.35%
23,COC[C@@H]1CCCN1C(=O)c1cc(-c2ccc(OC)cc2)n[nH]1,-15.89%
24,COCCN1CCc2onc(C(c3ccccc3)c3ccccc3)c2C1,19.48%
25,CN1CCN(C(=O)[C@@H]2CC[C@@H]3[C@@H](CCN3c3ncccn3)O2)CC1.O=C(O)C(F)(F)F.O=C(O)C(F)(F)F,-4.531%

row,Compound,Percent Effect
1,O=C(CC1CC1)N1CCC2(CC1)CN(c1ncc(F)cn1)CCO2,-18.12%
2,Cn1ccnc1COc1ccc(CN2CCC(C(N)=O)CC2)cc1,122.5%
3,COc1ccsc1C(=O)NCCNc1ccccc1,-8.97%
4,Cc1ccoc1C(=O)N1C[C@@H]2[C@@H](C1)OCC(=O)N2Cc1cccnc1.O=C(O)C(F)(F)F,8.295%
5,O=C(c1ccc(-c2nc[nH]n2)cc1)N1CCOC(C(F)(F)F)C1 (configuration not stated),16.44%
6,CCNc1ncc(C(=O)Nc2nnc(N3CCCCC3)[nH]2)s1,22.13%
7,COc1cc(N2CCCC(c3nccn3Cc3cscn3)C2)nc(N)n1 (configuration not stated),2.098%
8,COc1ccc2c(c1)CC(C1CCOCC1)N(C(=O)c1ccnn1C)C2 (configuration not stated),146.4%
9,O=C(c1ccc(F)c(F)c1)N1CCCC(Nc2ccc(F)cc2)C1 (configuration not stated),-4.983%
10,O=C1[C@@H]2CCN(CC3CCOCC3)C[C@@H]2OCCN1c1ccccc1,-22.15%
11,CC(NC(=O)c1cc(-c2cccc(Cl)c2)no1)C(=O)N(C)C (configuration not stated),-38.11%
12,CC(=O)c1ccc(N2CCN(C(=O)c3cnn4c3OCCC4)CC2)cc1,108.1%
13,Cc1ccc(-c2nnc(CCC(=O)NCc3cn(C)nc3C)o2)s1,-9.163%
14,Cc1ccc2c(c1)OCCCC2NCc1nccn1Cc1ccccc1 (configuration not stated),-22%
15,CN(CC(=O)NC(Cc1ccsc1)c1cccnc1)Cc1ccccn1.Cl (configuration not stated),89.62%
16,COCc1cc(O)nc(C2CCCN(Cc3ccc(F)cc3)C2)n1 (configuration not stated),105.5%
17,COc1cccc(C(C)N2CCN(S(=O)(=O)CCCF)CC2)c1 (configuration not stated),11.55%
18,CC(C)c1n[nH]c(C(=O)NC(C)c2ccncc2)c1Br (configuration not stated),112.2%
19,CC(c1nnc(-c2ccccc2)o1)N1CCC(Nc2ccccc2)CC1 (configuration not stated),109.3%
20,CN(C)CCNC(=O)c1cc(-c2cnc(N(C)C)nc2)cn1CC1CC1,102.4%
21,COc1ccc(-c2n[nH]cc2CN(C)Cc2nonc2C)c(F)c1,-4.147%
22,CC(C)c1nc(CNC(=O)c2ccc(C(C)N3CCCCC3)o2)cs1 (configuration not stated),4.315%
